Source: PubChem BioAssay (NCI)
The panel holds about 83,000 compounds, 20% with a hit somewhere; the sample as a whole holds those more often.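 The test compound was applied at a single concentration to cells in 96-well plates for 48 hours, and percent growth was recorded.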 The source made the active and inactive calls. The calls were made as follows: active = growth percent below 10; inactive = the rest.

The compounds below were run on SNB-75 CNS (assay: NCI-60 one-dose screen, 48 h (100 = growth as untreated, 0 = no growth, -100 = all killed)). Settings: 10 µM unless noted.

**Q.** Which growth does the source give for `COc1ccc(-c2nc(N=Nc3c(O)[nH]c4ccccc34)nc(N3CCOCC3)c2C#N)cc1` here?
**A.** 44% (inactive)

**Q.** For `COc1cc2nc(-c3ccc(C(F)(F)F)cc3)cc(OCCN3CCCC3)c2cc1OC`, which growth is on record?
**A.** 71.6% (inactive)

**Q.** For `NC(=S)N/N=C(/c1ccccc1)c1ccccc1N`, which growth is on record?
**A.** 101% (inactive)

**Q.** `C=C(C)[C@@H]1CC[C@]2(C=O)CC[C@]3(C)[C@H](CC[C@@H]4[C@@]5(C)CCCNC(C)(C)[C@@H]5CC[C@]43C)[C@@H]12` was tested. Which growth did it give?
**A.** 110% (inactive)

**Q.** `CCCNC(=O)Oc1ccc(/C(=C(\C)c2ccccc2)c2ccc(OCCN3CCCCC3)cc2)cc1` was tested. Which growth did it give?
**A.** 88.9% (inactive)

**Q.** With `CCOC(=O)Oc1c(OC)cc(C(=O)O[C@@H]2C[C@@H]3CN4CCc5c([nH]c6cc(OC)ccc56)[C@H]4C[C@@H]3[C@H](C(=O)OC)[C@H]2OC)cc1OC` as the compound, how does the growth read?
**A.** 91.1% (inactive)

**Q.** `COc1ccc(OC)c(/C=C/[C@H]2O[C@@H](C)[C@H](O)[C@@H]2O)c1` was tested. Which growth did it give?
**A.** 90.2% (inactive)

**Q.** With `CCC(=O)c1ccc(O)c(OC)c1` as the compound, how does the growth read?
**A.** 100% (inactive)

**Q.** For `Clc1cc(Cl)cc(N2N=C(c3cccc(Nc4ccncc4)c3)CC2c2ccccc2)c1` (stereo unspecified), which growth is on record?
**A.** 77.4% (inactive)

**Q.** With `Fc1cc(C2=NNC(c3ccc[nH]3)C2)ccc1-n1ccc(C(F)(F)F)n1` (stereo unspecified) as the compound, how does the growth read?
**A.** 87.7% (inactive)

**Q.** For `Clc1nc(Nc2ccccc2)nc(Nc2ccccc2)n1`, which growth is on record?
**A.** 105% (inactive)

**Q.** Which growth does the source give for `Cn1c(=O)c2[nH]c(CCCc3nc4c([nH]3)c(=O)n(C)c(=O)n4C)nc2n(C)c1=O` here?
**A.** 105% (inactive)

**Q.** For `C=C1C(=O)O[C@H]2[C@H]1CC/C(COC(=O)NCCc1c[nH]c3ccc(Cl)cc13)=C\CC[C@@]1(C)O[C@@H]21`, which growth is on record?
**A.** -54.6% (active)

**Q.** How did the growth turn out when `Cc1[nH]c(C(=O)Nc2ccccc2OCc2cccc(C(=O)NCCN)c2)c(Cl)c1Cl` was run?
**A.** 86.2% (inactive)

**Q.** How did the growth turn out when `COc1cc2oc(-c3cccc(C(=O)Nc4ccc(Cl)cc4)c3)cc(=O)c2c(OC)c1OC` was run?
**A.** 70.6% (inactive)

**Q.** Which growth does the source give for `O=C(Nc1nc2ccc(S(=O)(=O)Nc3ccc(C4(C(F)(F)F)CC4)cc3)cc2[nH]1)c1cnccn1` here?
**A.** -27.1% (active)

**Q.** For `CCCCCCCCCCN=C(N)N=C(N)N`, which growth is on record?
**A.** 3.65% (active)

**Q.** `CC(C)NC(=O)N1C(=O)CCC1NNC(=O)c1ccc([N+](=O)[O-])cc1` (stereo unspecified) was tested. Which growth did it give?
**A.** 102% (inactive)

**Q.** `N#Cc1cc(-c2nc3ccccc3s2)c(=O)n(NS(=O)(=O)c2ccc(Cl)cc2)c1N` was tested. Which growth did it give?
**A.** 63.1% (inactive)

**Q.** Which growth does the source give for `O=C1c2ccccc2-c2c1c1c(NCCCO)nc3ccccc3c1n2Cc1ccccc1` here?
**A.** -1.82% (active)

**Q.** How did the growth turn out when `COC(=O)N[C@H]1CCc2cc(OC)c(OC)c(OC)c2-c2ccc(SC)c(=O)cc21` was run?
**A.** 32.4% (inactive)

**Q.** With `COc1nccnn1` as the compound, how does the growth read?
**A.** 96.5% (inactive)

**Q.** `Cc1ccc(C(=O)Nc2ccccc2C(=O)N/N=C(\c2ccccc2)c2ccccn2)cc1` was tested. Which growth did it give?
**A.** 22.1% (inactive)

**Q.** With `CCCCN(CCCC)CCc1c(C)cc(C)c(CCN(CCCC)CCCC)c1O` as the compound, how does the growth read?
**A.** 82.8% (inactive)

**Q.** Which growth does the source give for `Nc1cc(N)c2cccnc2c1O` here?
**A.** 104% (inactive)

**Q.** Which growth does the source give for `CN1CCCC1=Nc1ccccc1` here?
**A.** 80% (inactive)

**Q.** Which growth does the source give for `COc1ccc(CNC(=O)COc2ccc(/C=N/Nc3nc4ccccc4s3)cc2)cc1` here?
**A.** -2.77% (active)

**Q.** Which growth does the source give for `O=C1OC(=O)C2C1CC=CC2c1ccccc1` (stereo unspecified) here?
**A.** 83.7% (inactive)

**Q.** How did the growth turn out when `COc1ccc(CC(C)=C(c2ccc(OCCN(C)C)cc2)c2ccc(OCCN(C)C)cc2)cc1` was run?
**A.** 81.6% (inactive)

**Q.** For `O=C(N=Nc1c(O)[nH]c2ccc(F)cc12)c1cc2ccccc2[nH]1`, which growth is on record?
**A.** 99.6% (inactive)

**Q.** `O=S(=O)(NCCNc1nccc(-c2c(-c3cccc(F)c3)nc3occn23)n1)c1cccc2ccccc12` was tested. Which growth did it give?
**A.** 61.4% (inactive)

**Q.** Which growth does the source give for `O=S(=O)(c1ccc(N/N=C\c2ccccc2)cc1)c1ccc(N/N=C/c2ccccc2)cc1` here?
**A.** 87% (inactive)

**Q.** For `CCOc1ccc(/C=N/Nc2cc(C)nc3ccc(Cl)cc23)cc1`, which growth is on record?
**A.** 101% (inactive)

**Q.** `CC(C)Cc1ccc(C(C)C(=O)NCc2c[nH]c3ccc(Cl)cc23)cc1` (stereo unspecified) was tested. Which growth did it give?
**A.** 102% (inactive)

**Q.** Which growth does the source give for `COc1ccccc1OCC(=O)N1CCCCCC1` here?
**A.** 91.4% (inactive)

**Q.** With `Nc1nc(SN=Nc2ccc(S(N)(=O)=O)cc2)c2[nH]cnc2n1` as the compound, how does the growth read?
**A.** 5.46% (active)

**Q.** With `COc1ccc(C2CC(n3nnnc3-c3ccccc3)=NN2)cc1` (stereo unspecified) as the compound, how does the growth read?
**A.** 76.9% (inactive)

**Q.** For `CC(c1ccccc1)n1ccnc1CO` (stereo unspecified), which growth is on record?
**A.** 92.4% (inactive)

What follows are compounds tested on SNB-19 CNS in the same assay as above. Settings: 10 µM unless noted.

**Q.** Which growth does the source give for `COc1ccc(-c2nc(N=Nc3c(O)[nH]c4ccccc34)nc(N3CCOCC3)c2C#N)cc1` here?
**A.** 72.6% (inactive)

**Q.** With `COc1cc2nc(-c3ccc(C(F)(F)F)cc3)cc(OCCN3CCCC3)c2cc1OC` as the compound, how does the growth read?
**A.** 88.7% (inactive)

**Q.** How did the growth turn out when `NC(=S)N/N=C(/c1ccccc1)c1ccccc1N` was run?
**A.** 101% (inactive)

**Q.** How did the growth turn out when `C=C(C)[C@@H]1CC[C@]2(C=O)CC[C@]3(C)[C@H](CC[C@@H]4[C@@]5(C)CCCNC(C)(C)[C@@H]5CC[C@]43C)[C@@H]12` was run?
**A.** 84.6% (inactive)

**Q.** For `CCCNC(=O)Oc1ccc(/C(=C(\C)c2ccccc2)c2ccc(OCCN3CCCCC3)cc2)cc1`, which growth is on record?
**A.** 79% (inactive)

**Q.** Which growth does the source give for `CCOC(=O)Oc1c(OC)cc(C(=O)O[C@@H]2C[C@@H]3CN4CCc5c([nH]c6cc(OC)ccc56)[C@H]4C[C@@H]3[C@H](C(=O)OC)[C@H]2OC)cc1OC` here?
**A.** 75.5% (inactive)

**Q.** With `COc1ccc(OC)c(/C=C/[C@H]2O[C@@H](C)[C@H](O)[C@@H]2O)c1` as the compound, how does the growth read?
**A.** 99.4% (inactive)

**Q.** With `CCC(=O)c1ccc(O)c(OC)c1` as the compound, how does the growth read?
**A.** 95.9% (inactive)

**Q.** For `Clc1cc(Cl)cc(N2N=C(c3cccc(Nc4ccncc4)c3)CC2c2ccccc2)c1` (stereo unspecified), which growth is on record?
**A.** 88.9% (inactive)

**Q.** `Fc1cc(C2=NNC(c3ccc[nH]3)C2)ccc1-n1ccc(C(F)(F)F)n1` (stereo unspecified) was tested. Which growth did it give?
**A.** 91.2% (inactive)

**Q.** With `Clc1nc(Nc2ccccc2)nc(Nc2ccccc2)n1` as the compound, how does the growth read?
**A.** 104% (inactive)

**Q.** Which growth does the source give for `Cn1c(=O)c2[nH]c(CCCc3nc4c([nH]3)c(=O)n(C)c(=O)n4C)nc2n(C)c1=O` here?
**A.** 101% (inactive)

**Q.** How did the growth turn out when `C=C1C(=O)O[C@H]2[C@H]1CC/C(COC(=O)NCCc1c[nH]c3ccc(Cl)cc13)=C\CC[C@@]1(C)O[C@@H]21` was run?
**A.** 32.4% (inactive)

**Q.** Which growth does the source give for `Cc1[nH]c(C(=O)Nc2ccccc2OCc2cccc(C(=O)NCCN)c2)c(Cl)c1Cl` here?
**A.** 58.3% (inactive)

**Q.** For `COc1cc2oc(-c3cccc(C(=O)Nc4ccc(Cl)cc4)c3)cc(=O)c2c(OC)c1OC`, which growth is on record?
**A.** 52.7% (inactive)

**Q.** How did the growth turn out when `O=C(Nc1nc2ccc(S(=O)(=O)Nc3ccc(C4(C(F)(F)F)CC4)cc3)cc2[nH]1)c1cnccn1` was run?
**A.** 40.3% (inactive)

**Q.** With `CCCCCCCCCCN=C(N)N=C(N)N` as the compound, how does the growth read?
**A.** 38.7% (inactive)

**Q.** `CC(C)NC(=O)N1C(=O)CCC1NNC(=O)c1ccc([N+](=O)[O-])cc1` (stereo unspecified) was tested. Which growth did it give?
**A.** 107% (inactive)

**Q.** For `N#Cc1cc(-c2nc3ccccc3s2)c(=O)n(NS(=O)(=O)c2ccc(Cl)cc2)c1N`, which growth is on record?
**A.** 102% (inactive)

**Q.** `O=C1c2ccccc2-c2c1c1c(NCCCO)nc3ccccc3c1n2Cc1ccccc1` was tested. Which growth did it give?
**A.** 16.7% (inactive)

**Q.** With `COC(=O)N[C@H]1CCc2cc(OC)c(OC)c(OC)c2-c2ccc(SC)c(=O)cc21` as the compound, how does the growth read?
**A.** 31.1% (inactive)

**Q.** Which growth does the source give for `COc1nccnn1` here?
**A.** 91.2% (inactive)

**Q.** With `Cc1ccc(C(=O)Nc2ccccc2C(=O)N/N=C(\c2ccccc2)c2ccccn2)cc1` as the compound, how does the growth read?
**A.** 26.2% (inactive)

**Q.** `CCCCN(CCCC)CCc1c(C)cc(C)c(CCN(CCCC)CCCC)c1O` was tested. Which growth did it give?
**A.** 22.8% (inactive)

**Q.** How did the growth turn out when `Nc1cc(N)c2cccnc2c1O` was run?
**A.** 64.2% (inactive)

**Q.** How did the growth turn out when `CN1CCCC1=Nc1ccccc1` was run?
**A.** 107% (inactive)

**Q.** `COc1ccc(CNC(=O)COc2ccc(/C=N/Nc3nc4ccccc4s3)cc2)cc1` was tested. Which growth did it give?
**A.** 36.8% (inactive)

**Q.** Which growth does the source give for `O=C1OC(=O)C2C1CC=CC2c1ccccc1` (stereo unspecified) here?
**A.** 93.7% (inactive)

**Q.** How did the growth turn out when `COc1ccc(CC(C)=C(c2ccc(OCCN(C)C)cc2)c2ccc(OCCN(C)C)cc2)cc1` was run?
**A.** 80.1% (inactive)

**Q.** Which growth does the source give for `O=C(N=Nc1c(O)[nH]c2ccc(F)cc12)c1cc2ccccc2[nH]1` here?
**A.** 97.7% (inactive)

**Q.** `O=S(=O)(NCCNc1nccc(-c2c(-c3cccc(F)c3)nc3occn23)n1)c1cccc2ccccc12` was tested. Which growth did it give?
**A.** 67.1% (inactive)

**Q.** How did the growth turn out when `O=S(=O)(c1ccc(N/N=C\c2ccccc2)cc1)c1ccc(N/N=C/c2ccccc2)cc1` was run?
**A.** 81.4% (inactive)

**Q.** Which growth does the source give for `CCOc1ccc(/C=N/Nc2cc(C)nc3ccc(Cl)cc23)cc1` here?
**A.** 76.1% (inactive)

**Q.** Which growth does the source give for `CC(C)Cc1ccc(C(C)C(=O)NCc2c[nH]c3ccc(Cl)cc23)cc1` (stereo unspecified) here?
**A.** 96.2% (inactive)

**Q.** How did the growth turn out when `COc1ccccc1OCC(=O)N1CCCCCC1` was run?
**A.** 96.2% (inactive)

**Q.** Which growth does the source give for `Nc1nc(SN=Nc2ccc(S(N)(=O)=O)cc2)c2[nH]cnc2n1` here?
**A.** 103% (inactive)

**Q.** For `COc1ccc(C2CC(n3nnnc3-c3ccccc3)=NN2)cc1` (stereo unspecified), which growth is on record?
**A.** 88.1% (inactive)

**Q.** `CC(c1ccccc1)n1ccnc1CO` (stereo unspecified) was tested. Which growth did it give?
**A.** 98.5% (inactive)
